Assay results from PubChem BioAssay AID1851 (National Center for Advancing Translational Sciences (NCATS), 2009).
“And” between values parts separate entries of the source, which are not always exact repeats. Identical values can stand only once. Out of some 16,000 compounds screened, about 5,800 (36%) were called active. Inconclusive results (about 23%) are left out. Calls follow the shape of the dose curve; as a rule, active = well fitted curve in the direction sought with a large enough effect; inconclusive = small, poorly fitted or top-dose-only effect, or effect the other way; inactive = no such curve, though single readings can be large or run the other way. The list shows a part of the results. More than one record can exist for a structure, and the calls need not agree.

The molecules below were run against Cytochrome P450 2C19 (Homo sapiens) (UniProt P33261) (assay: Cytochrome panel assay with activity outcomes). Details: recombinant CYP, pro-luciferin dealkylation, luminescence, p450-cyp2c19; series mostly up to 57.1 µM.
Sequence of Cytochrome P450 2C19 (Homo sapiens) (P33261 whole entry, looked up): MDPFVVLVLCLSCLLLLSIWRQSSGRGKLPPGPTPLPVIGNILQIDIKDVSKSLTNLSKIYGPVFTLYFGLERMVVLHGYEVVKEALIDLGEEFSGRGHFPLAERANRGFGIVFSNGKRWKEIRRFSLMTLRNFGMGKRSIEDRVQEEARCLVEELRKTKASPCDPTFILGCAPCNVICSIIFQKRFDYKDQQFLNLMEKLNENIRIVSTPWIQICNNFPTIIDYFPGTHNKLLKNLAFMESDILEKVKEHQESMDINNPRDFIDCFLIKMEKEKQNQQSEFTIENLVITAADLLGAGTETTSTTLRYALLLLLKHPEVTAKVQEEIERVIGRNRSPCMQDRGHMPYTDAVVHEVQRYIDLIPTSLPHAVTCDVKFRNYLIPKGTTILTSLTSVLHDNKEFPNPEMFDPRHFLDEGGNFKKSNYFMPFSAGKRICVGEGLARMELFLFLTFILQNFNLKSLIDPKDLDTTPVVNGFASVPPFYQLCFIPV
% is scaled to controls: 0 for no effect and ±100 for the full control effect.

| SMILES | AC50 | activity, negative = inhibition |
| --- | --- | --- |
| CCOP(=O)(OCC)C(NC(C)=O)C(Cl)(Cl)Cl (stereo not given) | inactive | – |
| C[C@]1(O)CC[C@H]2[C@@H]3[C@@H](O)CC4=CC(=O)CC[C@@]4(C)[C@H]3CC[C@]21C | – | 12.3% [at 11.4 µM] (inactive) |
| NCCc1c[nH]c2ccc(O)cc12 | inactive | – |
| N#Cc1ccc(CN2CCCC3(CCN(C(=O)Oc4ccccc4)CC3)C2)cc1 | inactive | – |
| C[C@@]12CC[C@H]3[C@@H](CC=C4C[C@H](OS(=O)(=O)O)CC[C@]43C)[C@H]1CCC2=O | inactive | – |
| COc1ccc2[nH]cc(CCN)c2c1 | inactive | – |
| COC(=O)C[C@](O)(CCCC(C)(C)O)C(=O)O[C@@H]1C(OC)=C[C@]23CCCN2CCc2cc4c(cc2[C@H]13)OCO4 | inactive | – |
| Cc1cc(C)c(-n2c(O)c(C=NCCN3CCOCC3)c(=O)[nH]c2=O)c(C)c1 | inactive | – |
| COc1ccc2[nH]cc(CCN(C)C)c2c1 | inactive | – |
| COc1ccc(C[C@@H]2NC[C@H](O)[C@@H]2OC(C)=O)cc1 | inactive | – |
| Cn1c[n+](C)cc1C(O)c1ccccc1 (stereo not given) | inactive | – |
| Ic1ccccc1CN[C@@H]1C2CCN(CC2)[C@H]1C(c1ccccc1)c1ccccc1 | inactive | – |
| C=Cn1ccnc1P(=S)(c1nccn1C=C)C1CCCCC1 | 3.55 µM (active) | – |
| NCCCC[C@H](N[C@@H](CCc1ccccc1)C(=O)O)C(=O)N1CCC[C@H]1C(=O)O | inactive | – |
| COC(=O)N1CCC2(CCN(CC(C)C)CC2)CC1 | inactive | – |
| N#Cc1ccc(CN2CC[C@@]3(CCCNC3)C2)cc1 | inactive | – |
| CC[C@@]1(O)C(=O)OCc2c1cc1n(c2=O)Cc2cc3c(NC(=O)CN)cccc3nc2-1 | – | 11.8% [at 11.4 µM] (inactive) |
| COc1cc([C@H]2c3cc4c(cc3[C@@H](O)[C@@H]3COC(=O)[C@H]23)OCO4)cc(OC)c1OC | 10 µM (active) | – |
| COc1ccc(C2SCC(=O)Nc3c2c(C)nn3-c2ccccc2)cc1OC (stereo not given) | 10 µM (active) | – |
| O=C(c1ccccc1F)c1cn(Cc2ccccc2)c2ccccc12 | 1.26 µM (active) | – |
| CC(C)(C)NC[C@H](O)c1ccccc1Cl | inactive | – |
| CCN1C[C@]2(C)CC[C@H](O)[C@@]34[C@@H]5CC6[C@@H](OC)C[C@@](O)([C@@H]5[C@@H]6O)[C@H](C[C@@H]23)[C@H]14 | – | 12.6% [at 25.6 µM] (inactive) |
| O=[N+]([O-])O[C@H]1CO[C@H]2[C@H]1OC[C@@H]2O[N+](=O)[O-] | inactive | – |
| NC(N)=NC(=O)c1nc(Cl)c(N)nc1N | inactive | – |
| C[C@@H]1[C@@H](C)N1C[C@H](O)Cn1ccnc1[N+](=O)[O-] (stereo not given in full) | – | 3.22% [at 11.4 µM] (inactive) |
| CC(=O)[C@@H]1CC[C@@H]2[C@@H]3CC=C4C[C@H](OS(=O)(=O)O)CC[C@@]4(C)[C@H]3CC[C@]21C | inactive | – |
| O=C(Oc1ccccc1)N1CCC2(CCN(Cc3nccs3)CC2)CC1 | inactive | – |
| NCCCN1CCN(c2ccccc2)CC1 | – | 2.32% [at 11.4 µM] (inactive) |

| SMILES | AC50 | activity, negative = inhibition |
| --- | --- | --- |
| C/C=C1\C[N@@+]2(C)CC[C@@]34C(=C(C=O)[C@H]1C[C@H]32)Nc1ccccc14 | inactive | – |
| NC[C@H](CC(=O)O)c1ccc(Cl)cc1 | 2.51 µM (active) | – |
| Cc1cc(C)nc(NC2=NCCS2)n1 | inactive | – |
| CC(C)[C@@]1(NC(=O)[C@@H]2C[C@H]3c4cccc5[nH]cc(c45)C[C@@H]3N(C)C2)O[C@@]2(O)[C@H]3CCCN3C(=O)[C@H](Cc3ccccc3)N2C1=O | 3.98 µM (active) and 5.01 µM (active) | – |
| CN1CCC(c2c[nH]c3ccc(O)cc23)CC1 | inactive | – |
| CCNC(=O)O/N=C(\C)c1sc(-c2ccccc2)nc1C | 11.2 µM (active) | – |
| O=C(O)C[C@H]1NCc2cc3ccccc3nc21 | – | 22.2% [at 11.4 µM] (inactive) |
| S=C(S)N1CCCC1 | 3.98 µM (active) | – |
| C[C@@]12CC[C@@H]3[C@H](CCC4=CC(=O)CC[C@]43C)[C@@H]1CC[C@@H]2C(=O)COS(=O)(=O)c1ccc(Br)cc1 | – | -21.8% [at 11.4 µM] (inactive) |
| COc1ccc(OC)c([C@H](O)[C@H](C)N)c1 | inactive | – |
| c1ccc(N2CCC3(CCNCC3)CC2)cc1 | inactive | – |
| CC(C)n1cnc2c(C(=O)N[C@H]3CN4CCC3CC4)cc(Cl)cc21 | 1 µM (active) | – |
| CCN=C=NCCCN(C)C | – | 27.1% [at 11.4 µM] (inactive) |
| COc1cc2c(cc1OC)[C@]13CC[N@+]4(C)CC5=CCO[C@H]6CC(=O)N2[C@@H]1[C@@H]6[C@@H]5C[C@]34O | – | -1.84% [at 11.4 µM] (inactive) |
| CCCCC1(CCCC)C(=O)NC(=Nc2cccc(C)c2)NC1=O | 2.24 µM (active) | – |
| O=[N+]([O-])c1cc(-c2ccc([As](=O)(O)O)cc2)ccc1[As](=O)(O)O | – | 22.9% [at 11.4 µM] (inactive) |
| C[C@@H](O)CN(CCN(C[C@@H](C)O)C[C@@H](C)O)C[C@@H](C)O.O=[N+]([O-])O.[Cu] | 0.398 µM (active) | – |
| C=CCN1C[C@@H](C)N([C@H](c2ccc(C(=O)N(CC)CC)cc2)c2cccc(OC)c2)C[C@H]1C | inactive | – |
| COc1ccc2[nH]c3c(c2c1)CCNC3 | inactive | – |
| CC(=O)O[C@H]1CC[C@@]2(C)[C@@H](CC[C@H]3[C@H]2CC(=O)[C@@]2(C)[C@@H]3C[C@H]3CC(C)=CC(=O)[C@H]32)C1 | – | -7.79% [at 11.4 µM] (inactive) |
| COc1ccccc1CC1C(=O)C2CCN1CC2 (stereo not given) | inactive | – |
| O=C(O)[C@H]1CCN1 | inactive | – |
| O=C1CN=C(c2cccs2)c2c(sc3c2CCCC3)N1 | 15.8 µM (active) | – |
| CCCCc1ccc(C(=O)O)nc1 | inactive | – |
| Brc1c(NC2=NCCN2)ccc2nccnc12 | inactive | – |
| CC(C)NP(=O)(NC(C)C)OP(=O)(NC(C)C)NC(C)C | inactive | – |
| O=C(CCCN1CCC2(CC1)C(=O)NCN2c1ccccc1)c1ccc(F)cc1 | inactive and 6.31 µM (active) | – |
